From PubChem BioAssay
Activity calls are given as the source filed them.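 How the source made its calls, unless noted: active means inhibition above 20% together with a positive visual image hit; inconclusive means visual image hit but inhibition not above 20%; inactive means no visual image hit.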

How the values were obtained:
[1] = inhibitors of TNFa-induced NFkB p65 translocation, primary screen, imaging, HUVEC, MLSMR starter and 10KST1 sets (AID 438); conditions: HUVEC TNFa-induced p65 nuclear translocation; cell count: measured here: nuclei count (cytotoxicity indicator), at 2.08 µM; inhibition: at 2 µM, stronger effect = higher value, 0% TNFa-plus-vehicle, 100% no-TNFa wells;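 further: compound added about 3h40 before a 20 min TNFalpha stimulation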;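 on inhibition: signal is the nuclear over cytoplasmic p65 intensity ratio per well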
[2] = inhibitors of mutant huntingtin aggregation, primary screen, imaging, exon1htt(103Q)mCFP cells, high-content imaging (AID 483;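 active means visual image review flags a hit and inhibition of aggregation exceeds 20%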;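 further: compound exposure lasted 3 days before fixation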;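 on nuclei count: percent of the per-plate median nuclei count of sample wells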); conditions: exon1htt(103Q)mCFP cell line, aggregate imaging, at 2 µM; inhibition of aggregation: stronger effect = higher value; nuclei count: measured here: cell count, toxicity
[3] = inhibitors of E-selectin induction by TNFa, primary screen, imaging, HUVEC, immunofluorescence, MLSMR starter and 10KST1 sets (AID 487;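 active means visually confirmed hit in the image check and inhibition above 20%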;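 on inhibition: signal is fraction of cell area covered by stained E-selectin grains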;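 on nuclei count: 100% = median nuclei count of all wells on the same plate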); conditions: HUVEC TNFalpha-induced E-selectin immunofluorescence imaging, at 2 µM; inhibition: stronger effect = higher value; nuclei count: measured here: cell number, toxicity
[4] = target: Voltage-gated potassium channel subunit beta-2 (Rattus norvegicus) (UniProt P62483); test: KvBeta enzyme negative modulators, primary screen, biochemical, NADPH fluorescence (AID 622;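 active means fluorescence slope higher than the sample average by over 3 SD, cut at about -0.22 in these data, passing the limit was not always enough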;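 further: slope of raw intensity against log time taken from 70 to 1610 s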); conditions: recombinant KvBeta, 4-cyanobenzaldehyde reduction, at 10 µM, stronger effect = higher value
[5] = target: Voltage-gated potassium channel subunit beta-2 (Rattus norvegicus) (UniProt P62483); test: KvBeta positive modulators, primary screen, biochemical, NADPH fluorescence (AID 623;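 active means NADPH fluorescence slope more negative than the mean of all samples by about 3 SD, 99.7% confidence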;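 further: fluorescence intensity change per second fitted from 20 to 320 s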); conditions: Recombinant KvBeta, NADPH fluorescence decrease slope, 10 min; at 10 µM; stronger effect = lower value
[6] = target: Alpha-2C adrenergic receptor (Homo sapiens) (UniProt P18825); test: modulators of alpha2C/GIRK thallium flux, primary screen, cell-based, HEK293 alpha2C/GIRK1/2 (AID 624;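 active means fluorescence slope after compound addition differing from the mean of all screened samples at 99.7% confidence, in either direction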;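 further: slope of fluorescence ratio to pre-addition baseline per second over 15 to 24 s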); conditions: thallium flux BTC fluorescence, at 10 µM, actives lie on both sides
[7] = inhibitors of Sendai virus-induced IRF3 signaling, primary screen, TLR/RLR signaling modifier project, cell-based, Sendai virus stimulus, luciferase, 10K MLSCN set (AID 602276;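 active means inhibition at or above 50% at 10 µM; inactive means inhibition below 50%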;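 further: firefly luciferase from ISG56 promoter only with Renilla not read in this screen; 0% = Sendai virus plus DMSO and 100% = medium plus DMSO without virus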); conditions: HEK293 RL24 IRF3 luciferase reporter, at 10 µM, stronger effect = higher value
[8] = inhibitors of poly I:C-induced TLR3 signaling, primary screen, cell-based, poly I:C stimulus, luciferase, 10K MLSCN set (AID 602277;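 active means inhibition of the reporter signal at or above 50%; inactive means inhibition below 50%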); conditions: HEK293-TLR3 RL24 IRF3 luciferase reporter, at 10 µM, stronger effect = higher value

Chain of Alpha-2C adrenergic receptor (Homo sapiens) (P18825 whole entry, looked up): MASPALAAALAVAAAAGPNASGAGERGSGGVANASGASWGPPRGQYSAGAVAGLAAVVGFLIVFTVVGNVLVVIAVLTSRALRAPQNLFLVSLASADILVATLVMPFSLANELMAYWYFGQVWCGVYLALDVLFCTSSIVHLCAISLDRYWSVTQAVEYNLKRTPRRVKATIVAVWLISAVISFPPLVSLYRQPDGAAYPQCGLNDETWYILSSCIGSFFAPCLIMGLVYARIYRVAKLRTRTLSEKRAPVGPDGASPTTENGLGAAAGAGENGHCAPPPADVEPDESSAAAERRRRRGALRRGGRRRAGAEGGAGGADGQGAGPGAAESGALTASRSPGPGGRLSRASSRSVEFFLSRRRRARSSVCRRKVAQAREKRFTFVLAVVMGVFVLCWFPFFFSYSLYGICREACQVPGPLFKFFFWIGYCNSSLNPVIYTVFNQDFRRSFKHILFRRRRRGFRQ
Chain of Voltage-gated potassium channel subunit beta-2 (Rattus norvegicus) (P62483 whole entry, looked up): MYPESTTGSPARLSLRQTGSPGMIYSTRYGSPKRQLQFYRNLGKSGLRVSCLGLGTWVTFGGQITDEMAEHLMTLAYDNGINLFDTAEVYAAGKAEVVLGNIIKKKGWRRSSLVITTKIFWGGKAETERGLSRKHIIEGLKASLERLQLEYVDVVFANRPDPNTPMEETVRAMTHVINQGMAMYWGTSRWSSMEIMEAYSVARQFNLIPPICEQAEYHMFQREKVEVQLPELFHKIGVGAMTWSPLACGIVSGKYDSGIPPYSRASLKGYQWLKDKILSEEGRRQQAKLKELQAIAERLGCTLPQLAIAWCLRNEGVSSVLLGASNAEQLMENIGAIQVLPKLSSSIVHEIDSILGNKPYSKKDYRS

Compound	cell count [1]	inhibition [1]	inhibition of aggregation [2]	nuclei count [2]	inhibition [3]	nuclei count [3]	fluorescence slope [4]	NADPH fluorescence slope [5]	slope [6]	inhibition [7]	inhibition [8]
CC1CCc2nn(CC(=O)NCCCN3CCOCC3)cc2C1 (stereo not drawn)	608	10.3% (inactive)	-17.8% (inactive)	125%	28.4% (inactive)	107%	-0.578 (inactive)	-1.9e-05 (inactive)	0.0058 (inactive)	8.95% (inactive)	36.3% (inactive)
COc1ccccc1N1CCN(c2cc(=O)n(Cc3ccc(F)cc3)c(=O)[nH]2)CC1	503	-2.8% (inactive)	2% (inactive)	44%	11.7% (inactive)	106%	-0.569 (inactive)	-3.7e-05 (inactive)	0.00657 (inactive)	17.1% (inactive)	29.3% (inactive)
O=[n+]1cc(-c2ccc(F)cc2)n([O-])c2c1CCC2	391	6.5% (inactive)	8.8% (inactive)	103%	-70% (inactive)	108%	-0.587 (inactive)	3.3e-05 (inactive)	0.00589 (inactive)	5.02% (inactive)	15.4% (inactive)
O=C(CSc1ncc(-c2ccc(F)cc2)[nH]1)N1CCCCC1	425	0% (inactive)	-11% (inactive)	78.3%	-25.6% (inactive)	106%	-0.331 (inactive)	-5.1e-05 (inactive)	0.00631 (inactive)	-13% (inactive)	-71.4% (inactive)
CCCC(=O)OCCn1c(Br)nc2c1c(=O)[nH]c(=O)n2C	627	-9.1% (inactive)	-10% (inactive)	127%	-46.5% (inactive)	121%	-0.509 (inactive)	-3.2e-05 (inactive)	0.00531 (inactive)	20.4% (inactive)	15.6% (inactive)
O=C(CSc1nnnn1-c1ccc2c(c1)OCO2)NCc1cccs1	240	4.8% (inactive)	2.8% (inactive)	90.3%	-66.6% (inactive)	98.8%	-0.447 (inactive)	9.8e-06 (inactive)	0.00659 (inactive)	33.3% (inactive)	-10.4% (inactive)
CC1(C)CC(=O)C=C(Nc2ccc(OCC(F)(F)C(F)F)cc2)C1	362	-0.3% (inactive)	-25.2% (inactive)	110%	-43% (inactive)	116%	-0.324 (inactive)	-1.5e-05 (inactive)	0.00531 (inactive)	-8.49% (inactive)	-18.3% (inactive)
CC(C)CCNC(=O)C(c1cccs1)N(CC1CCCO1)C(=O)Cn1nnc2ccccc21 (stereo not drawn)	642	8.8% (inactive)	3.2% (inactive)	85.4%	-132% (inactive)	97.1%	-0.451 (inactive)	-5.1e-05 (inactive)	0.00299 (inactive)	10.3% (inactive)	35.6% (inactive)
CN(C)/C=N/c1ncnc2c1cnn2-c1ccc(C(F)(F)F)cn1	565	-0.9% (inactive)	-3.8% (inactive)	110%	21% (inactive)	114%	-0.583 (inactive)	-4.6e-05 (inactive)	0.0102 (inactive)	-45.2% (inactive)	-118% (inactive)
CCn1c(SCC(=O)Nc2ccc(Cl)cc2)nnc1C1CC1	811	1.7% (inactive)	12.1% (inactive)	127%	-54.5% (inactive)	97.1%	-0.608 (inactive)	-1.6e-05 (inactive)	0.00675 (inactive)	4.41% (inactive)	17.1% (inactive)
COc1ccccc1-n1c(=O)[nH]c2c(C(N)=O)nc(-c3cccnc3)nc21	679	-5.2% (inactive)	-20.4% (inactive)	101%	-19.1% (inactive)	104%	-0.516 (inactive)	-3.5e-06 (inactive)	0.00612 (inactive)	15.6% (inactive)	-10.2% (inactive)
Cn1cnc2cc(NC(=O)c3ccc(Cl)cc3)ccc21	829	6.9% (inactive)	22.8% (inactive)	74.5%	3.1% (inactive)	106%	-0.387 (inactive)	2.4e-05 (inactive)	0.00603 (inactive)	-39.3% (inactive)	-143% (inactive)
O=C(Cn1nnc2ccccc2c1=O)NC1CCCc2ccccc21 (stereo not drawn)	485	-2.9% (inactive)	-0.1% (inactive)	108%	10.6% (inactive)	92.5%	-0.486 (inactive)	-1.6e-05 (inactive)	0.00524 (inactive)	17% (inactive)	25% (inactive)
Cc1noc(C)c1COc1cccc(C(=O)Nc2ccc(C#N)cc2)c1	422	0.4% (inactive)	3.1% (inactive)	94.2%	-15.6% (inactive)	106%	-0.455 (inactive)	-4.9e-05 (inactive)	0.00473 (inactive)	2.49% (inactive)	-0.298% (inactive)
CCCc1cc(=O)[nH]c(/N=C(\N)Nc2ccccc2)n1	826	3.6% (inactive)	-12.7% (inactive)	94.3%	-95.3% (inactive)	138%	-0.431 (inactive)	-2.5e-05 (inactive)	0.0048 (inactive)	12.3% (inactive)	16.6% (inactive)
COc1ccc(C2(C(=O)N3CCCC3)CCOCC2)cc1OC	352	5.5% (inactive)	-9.9% (inactive)	97.5%	30.4% (inactive)	111%	-0.341 (inactive)	-1.4e-05 (inactive)	0.00553 (inactive)	2.28% (inactive)	15.1% (inactive)
CSCCC(N=CC1=C(O)CC(C)(C)CC1=O)C(=O)O (stereo not drawn)	405	1.8% (inactive)	-10.8% (inactive)	104%	-0.2% (inactive)	118%	-0.363 (inactive)	-4.2e-05 (inactive)	0.00607 (inactive)	15.3% (inactive)	22.3% (inactive)
O=C(O)c1ccc(COc2c(F)c(F)cc(F)c2F)cc1	611	-0.8% (inactive)	27.2% (inactive)	102%	-50.1% (inactive)	107%	-0.453 (inactive)	-1.9e-05 (inactive)	0.00642 (inactive)	8.32% (inactive)	8.92% (inactive)
CCN1CCN(C(c2cccs2)C(C)NC(=O)c2ccccc2)CC1 (stereo not drawn)	528	-0.3% (inactive)	-7.7% (inactive)	102%	-20.1% (inactive)	128%	-0.59 (inactive)	-3.6e-05 (inactive)	0.00664 (inactive)	8.51% (inactive)	39.8% (inactive)
COc1cccc(NC(=O)N[C@@H](Cc2ccccc2)C(=O)O)c1	565	-9.8% (inactive)	-6.9% (inactive)	103%	-37% (inactive)	100%	-0.591 (inactive)	-3.6e-05 (inactive)	0.00635 (inactive)	6.12% (inactive)	15.1% (inactive)
CCCc1nnc(SCC(=O)N2CCOCC2)n1Cc1ccco1	660	-2.2% (inactive)	-10.6% (inactive)	96.5%	-0.5% (inactive)	101%	-0.617 (inactive)	-5.1e-05 (inactive)	0.0036 (inactive)	19.5% (inactive)	22.7% (inactive)
CC1CCCc2sc3nc(NCc4ccco4)n4ncnc4c3c21 (stereo not drawn)	335	7.7% (inactive)	8.4% (inactive)	17.7%	5.2% (inactive)	112%	-0.514 (inactive)	-9.2e-06 (inactive)	0.00555 (inactive)	2.57% (inactive)	-0.465% (inactive)
COc1cc(CN(C)CC(=O)c2[nH]c(C)c(C(C)=O)c2C)ccc1OC(F)F	443	1.6% (inactive)	-11% (inactive)	95.9%	-86.8% (inactive)	129%	-0.616 (inactive)	-2.3e-05 (inactive)	0.00408 (inactive)	-17.1% (inactive)	-82.6% (inactive)
CCOc1ccc(Cc2nn[nH]n2)cc1	663	-3.2% (inactive)	10.3% (inactive)	90.5%	-38.6% (inactive)	141%	-0.47 (inactive)	-0.000245 (inactive)	0.00563 (inactive)	9.13% (inactive)	16.7% (inactive)
COC(=O)CSC1=NS(=O)(=O)c2ccccc21	340	1.2% (inactive)	19.6% (inactive)	91.3%	45.9% (inactive)	113%	-0.5 (inactive)	-3.6e-05 (inactive)	0.00571 (inactive)	20.5% (inactive)	21.4% (inactive)
Fc1cccc(Cl)c1Cn1nnc2c(NCc3ccccn3)ncnc21	716	-10.5% (inactive)	15.5% (inactive)	120%	-26.6% (inactive)	108%	-0.514 (inactive)	-6.7e-05 (inactive)	0.0046 (inactive)	6.08% (inactive)	9.56% (inactive)
Cc1c(C(=O)OC2CCC(C)CC2)[nH]c2c1C(=O)CCC2 (stereo not drawn)	625	-0.8% (inactive)	23.7% (inactive)	81.6%	-31.8% (inactive)	118%	-0.56 (inactive)	1.4e-05 (inactive)	0.00619 (inactive)	-106% (inactive)	-256% (inactive)
O=C(NCc1cccs1)C1CC(=O)N(c2ccccc2)C1 (stereo not drawn)	345	-0.5% (inactive)	11.8% (inactive)	98.2%	-28.7% (inactive)	84%	-0.625 (inactive)	3.2e-06 (inactive)	0.00459 (inactive)	2.75% (inactive)	4.93% (inactive)
